{"source": "PubChem BioAssay (NCATS)", "note": "Records with an inconclusive call do not appear. Activity calls are given as the source filed them. The call rests on the fitted dose curve; in most records, active means well fitted cell-killing curve with a large enough effect; inconclusive means small, poorly fitted or top-dose-only effect, or effect the other way; inactive means no such curve, though single readings can be large or run the other way. Potency means the concentration at half of the fitted maximal effect."}
{"test": "Quantitative High-Throughput drug screen in 47 multiple myeloma cell lines against the NCATS MIPE library collection: PE2_PLB cell viability assay (AID 1919869); further: nearly all actives have a fitted effect of over 35% in size", "settings": "PE2_PLB myeloma cells viability, ATP luminescence, 48 h; series mostly up to 45.8 µM", "procedure,_shortened": "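ATP-based luminescence (CellTiter-Glo, 5 min RT incubation) quantified surviving cells following two days' treatment with MIPE 4.0 agents at 37 °C, 5% CO2.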"}
{"compound": "C[C@H]([C@H](O)CCC(C)(C)O)[C@H]1CC[C@@]2(O)C3=CC(=O)[C@@H]4C[C@@H](O)[C@@H](O)C[C@]4(C)[C@@H]3CC[C@]12C", "Potency": "inactive"}
{"compound": "C1=C2CCCN[C@H]2[C@@H]2C[C@H]1[C@@H]1CCCCN1C2", "Potency": "inactive"}
{"compound": "CC(=Cc1csc(C)n1)[C@@H]1C[C@H]2O[C@@H]2CCC[C@H](C)[C@@H](O)[C@@H](C)C(=O)C(C)(C)[C@@H](O)CC(=O)O1", "Potency": "inactive"}
{"compound": "Clc1ccccc1C(c1ccccc1)(c1ccccc1)n1cccn1", "Potency": "inactive"}
{"compound": "C[C@@H]1CC[C@H]2[C@@H](C)C(=O)O[C@@H]3O[C@@]4(C)CC[C@H]1[C@]32OO4", "Potency": "0.743 µM (active)"}
{"compound": "CO[C@H]1CCC(O[C@H]2C[C@H]([C@]3(C)CC[C@]4(C[C@H](O)[C@@H](C)[C@@H]([C@@H](C)C=C(C)C(=O)[C@H](C)C[C@H](C)C(=O)O)O4)O3)O[C@]3(O[C@@H]([C@H]4O[C@@](O)(CO)[C@H](C)C[C@H]4C)C[C@H]3C)[C@H]2C)O[C@H]1C", "note": "(stereo not given in full)", "Potency": "1.18 µM (active)"}
{"compound": "COC1=CC(C)=C[C@@H](C)[C@@H](O)[C@@H](C)CC(C)=CC=C[C@H](OC)[C@H]([C@@H](C)[C@@H](O)[C@H](C)[C@@]2(O)C[C@@H](O)[C@H](C)[C@@H](C(C)C)O2)OC1=O", "Potency": "0.0118 µM (active)"}
{"compound": "O=c1[nH]c2ccc(Cl)cc2c(N[C@@H]2CN3CCC2CC3)c1-c1nc2ccccc2[nH]1", "Potency": "0.0743 µM (active)"}
{"compound": "COc1ccc(N(C(=O)Oc2c(C)cccc2C)c2ccnc(Nc3ccc(N4CCN(C)CC4)cc3)n2)c(OC)c1", "Potency": "2.64 µM (active)"}
{"compound": "C[C@@H]1[C@H](O)[C@@H](C)C=CC=CCCC=CC=CC=CC=C[C@H](O[C@H]2O[C@@H](C)[C@H](O)[C@@H](N)[C@@H]2O)CC2O[C@](O)(C[C@@H](O)[C@H](O)CC[C@@H](O)C[C@@H](O)C[C@@H](O)CC(=O)O[C@H]1C)C[C@H](O)[C@H]2C(=O)O", "Potency": "inactive"}
{"compound": "C[C@]12COC(=O)C[C@@H]1CC[C@@H]1[C@H]2CC[C@@]2(C)[C@H]1CC[C@]2(C)O", "Potency": "inactive"}
{"compound": "C=C[C@@H]1CN2CCC1C[C@@H]2[C@@H](O)c1ccnc2ccccc12", "note": "(stereo not given in full)", "Potency": "23.5 µM (active)"}
{"compound": "C[C@H]1CCCC=CC2C[C@H](O)C[C@@H]2[C@H](O)C=CC(=O)O1", "note": "(stereo not given in full)", "Potency": "inactive"}
{"compound": "CC1=C(O)C(=O)C=C2C1=CC=C1[C@@]2(C)CC[C@@]2(C)[C@@H]3C[C@](C)(C(=O)O)CC[C@]3(C)CC[C@]12C", "Potency": "0.743 µM (active)"}
{"compound": "CCN1CCN(C(=O)Cc2ccc(Nc3ncc(F)c(Nc4ccc(C(=O)Nc5ccccc5Cl)cc4)n3)cc2)CC1", "Potency": "7.43 µM (active)"}
{"compound": "O=S(=O)(F)Cc1ccccc1", "Potency": "0.105 µM (active)"}
{"compound": "CC(C)[C@]12O[C@@H]1[C@@H]1O[C@]13[C@]1(O[C@H]1C[C@@H]1C4=C(CC[C@@]13C)C(=O)OC4)[C@H]2O", "Potency": "inactive"}
{"compound": "O=c1[nH]c2ccccc2n1C1CCN(Cc2ccc(-c3[nH]c4cc5ncnc5cc4nc3-c3ccccc3)cc2)CC1", "Potency": "2.35 µM (active)"}
{"compound": "CCCC[N+]1(C)[C@H]2CC(OC(=O)[C@H](CO)c3ccccc3)C[C@H]1[C@H]1O[C@H]12", "note": "(stereo not given in full)", "Potency": "inactive"}
{"compound": "CSCC[C@@H](NC(=O)[C@@H](Cc1ccccc1)NC(=O)CNC(=O)CNC(=O)[C@@H](N)Cc1ccc(O)cc1)C(=O)O", "Potency": "inactive"}
{"compound": "COCC1(CO)C(=O)C2CCN1CC2", "note": "(stereo not given)", "Potency": "2.96 µM (active)"}
{"compound": "C=C[C@@H]1CN2CCC1C[C@H]2[C@H](O)c1ccnc2ccccc12", "note": "(stereo not given in full)", "Potency": "20.9 µM (active)"}
{"compound": "CCc1c(C(=O)C(N)=O)c2c(OCC(=O)O)cccc2n1Cc1ccccc1", "Potency": "inactive"}
{"compound": "C=CCON=C(C[C@H]1O[C@@H]2O[C@]3(C)CC[C@@H]4[C@H](C)CC[C@@H]([C@H]1C)[C@@]24OO3)[C@H]1O[C@@H]2O[C@]3(C)CC[C@H]4[C@H](C)CC[C@@H]([C@@H]1C)[C@@]24OO3", "Potency": "0.469 µM (active)"}
{"compound": "COc1ccc2c(c[n+](C)c3c4cc5c(cc4ccc23)OCO5)c1OC", "Potency": "7.43 µM (active)"}
{"compound": "COc1cccc2c1[C@]13CCN(CC4CC4)[C@H](C2)[C@]1(OC)CCC(=O)C3", "Potency": "inactive"}
{"compound": "Cc1[nH]nc2ccc(-c3cncc(OC[C@@H](N)Cc4c[nH]c5ccccc45)c3)cc12", "Potency": "0.935 µM (active)"}
{"compound": "CC(C)(O)C=CC(=O)[C@](C)(O)[C@H]1[C@H](O)C[C@]2(C)[C@@H]3CC=C4[C@@H](C=C(O)C(=O)C4(C)C)[C@]3(C)C(=O)C[C@@]12C", "Potency": "0.0332 µM (active)"}
{"compound": "CC[C@@H]1[C@@H](C)O[C@@](O)([C@@H](C)[C@H](O)[C@H](C)[C@H]2OC(=O)C=CC=C[C@@H](C)[C@@H]([C@@H](C)[C@@H](O)[C@H](C)[C@@]3(O)C[C@H](O[C@H]4C[C@H](O)[C@H](O)[C@H](C)O4)[C@H](CC)[C@@H](C)O3)OC(=O)C=CC=C[C@@H]2C)C[C@H]1O[C@H]1C[C@H](O)[C@H](O)[C@H](C)O1", "Potency": "0.833 µM (active)"}
{"compound": "CC[C@@]1(O)C(=O)OCc2c1cc1n(c2=O)Cc2cc3ccccc3nc2-1", "Potency": "0.209 µM (active)"}
{"compound": "CCOC(=O)Nc1ccc(NCc2ccc(F)cc2)cc1N", "Potency": "inactive"}
{"compound": "CN1CCN(c2ccc([N+](=O)[O-])c3no[n+]([O-])c23)CC1", "Potency": "23.5 µM (active)"}
{"compound": "CCNC(=O)C[C@@H]1N=C(c2ccc(Cl)cc2)c2cc(OC)ccc2-n2c(C)nnc21", "Potency": "2.96 µM (active)"}
{"compound": "C[C@@H]1O[C@@H](O[C@@H]2C=C3CC[C@@H]4[C@@H](CC[C@]5(C)[C@H](c6ccc(=O)oc6)CC[C@@]45O)[C@@]3(C)CC2)[C@H](O)[C@H](O)[C@H]1O", "Potency": "0.0264 µM (active)"}
{"compound": "CC=C(C)C(=O)O[C@H]1C(C)=C2[C@@H]3OC(=O)[C@@](C)(O)[C@@]3(O)[C@@H](OC(=O)CCC)C[C@](C)(OC(C)=O)[C@@H]2[C@@H]1OC(=O)CCCCCCC", "Potency": "0.264 µM (active)"}
